Reference: PubChem BioAssay (NCATS)
Records with an inconclusive call do not appear. A number with no mark means an inactive call. Active and inactive are the calls of the source. Calls come from the whole dose curve; as a rule, active = well fitted cell-killing curve with a large enough effect; inconclusive = small, poorly fitted or top-dose-only effect, or effect the other way; inactive = no such curve, though single readings can be large or run the other way.
Potency is the fitted concentration of half-maximal effect.

Assay: Quantitative High-Throughput drug screen in 47 multiple myeloma cell lines against the NCATS MIPE library collection: VP6_DJ cell viability assay (AID 1919867); note: nearly all actives have a fitted effect of over 40% in size
Conditions: ATP luminescence, 48 h; series mostly up to 45.8 µM; viability (% of DMSO): at the top concentration
Source text: PI: Beverly A. Mock Ph.D.
Laboratory of Cancer Biology and Genetics,
Center for Cancer Research, National Cancer Institute,
National Institute of Health, Bethesda, Maryland
Drug resistance and disease progression are common in multiple myeloma (MM) patients, underscoring the need for new therapeutic combinations. […] We hypothesized that effective combinations would reduce MYC expression and enhance p16 activity. […] These preclinical data identify potentially useful drug combinations for evaluation in drug-resistant MM and reveal potential mechanisms of combined drug sensitivity.
Described herein is the primary MIPE qHTS used to cherrypick compounds. Validated compounds were then further tested for potential synergistic activiy.
[1] Peat TJ, Gaikwad SM, Dubois W, Gyabaah-Kessie N, Zhang S, Gorjifard S, Phyo Z, Andres M, Hughitt VK, Simpson RM, Miller MA, Girvin AT, Taylor A, Williams D, D'Antonio N, Zhang Y, Rajagopalan A, Flietner E, Wilson K, Zhang X, Shinn P, Klumpp-Thomas C, McKnight C, Itkin Z, Chen L, Kazandijian D, Zhang J, Michalowski AM, Simmons JK, Keats J, Thomas CJ, Mock BA. Drug combinations identified by high-throughput screening promote cell cycle transition and upregulate Smad pathways in myeloma. Cancer Lett. 2023 Aug 1;568:216284. doi: 10.1016/j.canlet.2023.216284. Epub 2023 Jun 24. PMID: 37356470; PMCID: PMC10408729.
SEQUENCE No. (e.g., 1, 2, 3, etc.); […] (e.g., Cells, Incubation, Reagent, etc.); VALUE and DESCRIPTION.
1; Cells; 5 uL; white, solid bottom 1536-well Greiner assay plate.
2; Compounds; 23 nL; Kalypsis pin tool (Wako USA) equipped with a 1536-well pin head to transfer to the assay plates.
3; Incubation; 48 hours; 37C incubation.
4; Reagent;5uL; CellTiter Glo (Promega).
5; Detector; 425V; Luminescence; Viewlux PerkinElmer.
NOTES (numbers refer to Sequence numbers above)
1. The cell-based screening methods employed in this study were like those previously published. Briefly, the corresponding myeloma cell lines were screened in 1,536-well plates with 500 cells, 5-uL per well for inhibition of cell viability (assessed by measuring ATP levels with CellTiterGlo).
2. NCATS MIPE 4.0 library of approved and investigational drugs were added using the Kalypsis pin tool. Wells treated with DMSO only for 100% viability and media only for 0% viability were used as controls.
3. The assay plates were covered and incubated for 48 hours in a 37C, 5% CO2 incubator with controlled humidity.
4. After 48 hours, CellTilter-GloTM luminescent substrate mix (Promega) reagent was added to the assay plate and plates we incubated for 5 min at room temperature.
5. Signal was measured as median relative luminescence units on a ViewLux (PerkinElmer) multiplate reader.
[1] Heske CM, Davis MI, Baumgart JT, Wilson K, Gormally MV, Chen L, Zhang X, Ceribelli M, Duveau DY, Guha R, Ferrer M, Arnaldez FI, Ji J, Tran HL, Zhang Y, Mendoza A, Helman LJ, Thomas CJ. Matrix Screen Identifies Synergistic Combination of PARP Inhibitors and Nicotinamide Phosphoribosyltransferase (NAMPT) Inhibitors in Ewing Sarcoma. Clin Cancer Res. 2017 Dec 1;23(23):7301-7311. doi: 10.1158/1078-0432.CCR-17-1121. Epub 2017 Sep 12. PMID: 28899971; PMCID: PMC6636827.
In the case of `CCNc1cc(NC2CCC(O)CC2)nc(Nc2ccc3c(ccn3Cc3ccccc3)c2)n1` (stereo not given), the Potency is reported as 23.5 µM (active).
With `CC(=Cc1ccccc1)C=C1SC(=S)N(CC(=O)O)C1=O` the “viability (% of DMSO)” value was 140%.
With `CC(C)(C)c1cc(C(=O)O)c(NC(=O)Nc2ccc3[nH]ncc3c2)s1` the “viability (% of DMSO)” value was 139%.
In the case of `CC[C@H]1OC(=O)[C@H](C)[C@@H](O[C@H]2C[C@@](C)(OC)[C@@H](O)[C@H](C)O2)[C@H](C)[C@@H](O[C@@H]2O[C@H](C)C[C@H](N(C)C)[C@@H]2O)[C@](C)(O)C[C@@H](C)CN(C)[C@H](C)[C@@H](O)[C@]1(C)O`, the “viability (% of DMSO)” value is reported as 139%.
For `CO[C@H]1C=CC=C(C)C(=O)NC2=CC(=O)C(NCCN(C)C)=C(C[C@@H](C)C[C@H](OC)[C@@H](O)[C@@H](C)C=C(C)[C@@H]1OC(N)=O)C2=O`, the Potency was 0.0093 µM (active).
For `CO[C@H]1C(=O)[C@]2(C)[C@@H](OC)C[C@H]3OC[C@@]3(OC(C)=O)[C@H]2[C@H](OC(=O)c2ccccc2)[C@]2(O)C[C@H](OC(=O)[C@H](O)[C@@H](NC(=O)OC(C)(C)C)c3ccccc3)C(C)=C1C2(C)C`, the Potency was 0.001 µM (active).
With `O=C(Nc1cc(Cl)cc2c1[nH]c1cnccc12)c1cccnc1` the Potency was 7.43 µM (active).
With `O=C(O)CCC1CCC(c2cc(F)ccc2F)(S(=O)(=O)c2ccc(Cl)cc2)CC1` (stereo not given) the Potency was 4.69 µM (active).
For `CC(=O)OC1C(C)OC(Oc2c(-c3ccc(O)cc3)oc3cc(O)cc(O)c3c2=O)C(O)C1OC(C)=O` (stereo not given), the “viability (% of DMSO)” value was 84.4%.
In the case of `COCCOC(=O)C1=C(C)NC2=C(C(=O)CC(c3ccccc3OC)C2)C1c1cccc(O)c1` (stereo not given), the Potency is reported as 2.96 µM (active).
With `Cc1ccc(Nc2cc(-c3cccc(N4C(=O)c5ccccc5C4=O)c3)ncn2)cc1NS(C)(=O)=O` the Potency was 14.8 µM (active).
With `C=C1C(=O)[C@@]23C(CC[C@@H]1[C@H]2O)[C@@]12CO[C@]3(O)[C@@H](O)[C@@H]1C(C)(C)CC[C@@H]2O` (stereo not given in full) the Potency was 2.96 µM (active).
With `CC(C(=O)O)c1ccc(-c2ccccc2)c(F)c1` (stereo not given) the Potency was 13.2 µM (active).
For `NC(CO)(CO)CCc1ccc(Sc2cccc(OCc3ccccc3)c2)cc1Cl`, the Potency was 8.33 µM (active).
For `CCCCCCCCCCCC1=C(O)C(=O)C=C(O)C1=O`, the Potency was 2.64 µM (active).
With `O=C(Nc1ccccc1Br)N[C@@H]1CCN(c2ccc(C(F)(F)F)cn2)C1` the Potency was 18.7 µM (active).
For `CNC(=O)c1ccc2cc(C3(O)CCn4cncc43)ccc2c1` (stereo not given), the “viability (% of DMSO)” value was 120%.
For `CN(C)Cc1cccc(N=C(c2ccccc2)c2c(O)[nH]c3cc(C(=O)N(C)C)ccc23)c1`, the Potency was 13.2 µM (active).
In the case of `CC(C)C[C@H](CC(=O)O)C(=O)N[C@@H](Cc1c[nH]c2ccccc12)C(=O)N[C@@H](C)c1ccccc1`, the “viability (% of DMSO)” value is reported as 153%.
For `c1ccc2c(Cc3c[nH]c4ccccc34)c[nH]c2c1`, the Potency was 4.18 µM (active).
With `OC[C@H]1O[C@@H](n2cnc3c2NC=NC[C@@H]3O)C[C@H]1O` the Potency was 14.8 µM (active).
With `Cc1ccc(C(C)(O)c2nc3ccccc3s2)c(C)c1` (stereo not given) the “viability (% of DMSO)” value was 114%.
In the case of `CCOC(=O)O[C@]1(C(=O)OCCl)CC[C@@H]2[C@H]3CCC4=CC(=O)C=C[C@]4(C)[C@@H]3[C@@H](O)C[C@@]21C`, the Potency is reported as 20.9 µM (active).
In the case of `CN(C)Cc1ccc(-c2nc3cccc4c3n2CCNC4=O)cc1`, the Potency is reported as 14.8 µM (active).
In the case of `NC(=O)c1cccc2[nH]c(-c3ccc([C@H]4CCCN4)cc3F)nc12`, the Potency is reported as 14.8 µM (active).
With `CC(C)OC(=O)C(C)(C)Oc1ccc(C(=O)c2ccc(Cl)cc2)cc1` the Potency was 26.4 µM (active).
In the case of `COc1cc(Nc2ncc(F)c(Nc3ccc4c(n3)NC(=O)C(C)(C)O4)n2)cc(OC)c1OC`, the Potency is reported as 1.66 µM (active).
In the case of `COc1ccc(C2Sc3ccccc3N(CCN(C)C)C(=O)C2OC(C)=O)cc1` (stereo not given), the “viability (% of DMSO)” value is reported as 116%.
With `O=C(O)c1ccc(-c2cc3cccnc3c(-c3ccc4nonc4c3)n2)cc1` the Potency was 20.9 µM (active).
For `Nc1ncnc2c1nc(Cl)n2[C@@H]1O[C@H](CO)[C@@H](O)[C@@H]1O`, the Potency was 1.32 µM (active).
For `NS(=O)(=O)c1ccc(NC2=CC(=O)c3ccccc3C2=O)cc1`, the Potency was 5.9 µM (active).
With `O=c1c(O)c(-c2ccc(O)cc2)oc2cc(O)cc(O)c12` the Potency was 16.6 µM (active).
For `CC(C)n1nc(-c2ccc3oc(N)nc3c2)c2c(N)ncnc21`, the Potency was 0.001 µM (active).
In the case of `Cn1cc(C=C2C(=O)Nc3cccnc32)c2ccccc21`, the Potency is reported as 10.5 µM (active).
With `COc1cc2ncnc(-n3nc(-c4ccccn4)nc3N)c2cc1OC` the Potency was 6.62 µM (active).
For `COc1ccc(-c2oc3c(CC=C(C)C)c(OC4O[C@H](CO)[C@@H](O)[C@H](O)[C@@H]4O)cc(O)c3c(=O)c2OC2O[C@@H](C)[C@H](O)[C@@H](O)[C@@H]2O)cc1` (stereo not given in full), the Potency was 16.6 µM (active).
In the case of `C[C@]12CC[C@@H]3c4ccc(O)cc4C[C@@H](CCCCCCCCCS(=O)CCCC(F)(F)C(F)(F)F)[C@H]3[C@H]1CC[C@H]2O` (stereo not given in full), the “viability (% of DMSO)” value is reported as 111%.
With `NS(=O)(=O)c1cccc2c1C(=O)c1cccc(O)c1C2=O` the Potency was 0.662 µM (active).
With `COc1ccc(-c2cc(=O)c3c(O)cc(O)cc3o2)cc1O` the Potency was 4.18 µM (active).
For `Cc1ccc(F)c(NC(=O)Nc2ccc(-c3cccc4[nH]nc(N)c34)cc2)c1`, the Potency was 16.6 µM (active).
